Each structure is given as a SMILES string. Several values for one entry are separate records, joined by “and”; a condition that tells them apart may be missing. Equal values may be shown once. Records with an inconclusive call do not appear. Where a call stands in place of a potency, no number is given. More than one record can exist for a structure, and the calls need not agree. Activity calls are given as the source filed them. The call rests on the fitted dose curve.

The record followed here is PubChem BioAssay (Tox21).
Further: nearly all actives have a fitted effect of over 45% in size.
Potency means the concentration at half of the fitted maximal effect.

The first experiment is described as follows: p53 small molecule agonists, cell-based qHTS assay with human liver microsomes: qHTS cell viability counter screen (AID 1963579). Conditions: p53RE-bla HCT-116 viability, ATP luminescence, 16 h, HLM; series mostly up to 66 µM. The method, boiled down:
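After the 460/530 nm beta-lactamase read, CellTiter-Glo was added to the same wells and luminescence measured after 30 min at room temperature, giving viability of p53RE-bla cells treated 16 h with compounds plus microsomes and NADPH.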
(In general: In qHTS, concentration-response curves come from the screen itself.)
On to `CC(=O)O[C@]1(C(C)=O)CC[C@H]2[C@@H]3C[C@H](C)C4=CC(=O)CC[C@]4(C)[C@H]3CC[C@@]21C`, for which the Potency result is “inactive”.

As for `COC(=O)c1ccc(O)cc1`, the Potency entry was “inactive”.

With `CC(=O)CC(C)(C)O`, the Potency entry was “inactive”.

For `O=c1[nH]cc(F)c(=O)[nH]1`, the Potency result was “inactive”.

With `COc1ccc(Cl)cc1C(=O)NCCc1ccc(S(=O)(=O)NC(=O)NC2CCCCC2)cc1`, the Potency result is “inactive”.

Regarding `CC(=O)OC/C=C(C)/C=C/C=C(C)/C=C/C1=C(C)CCCC1(C)C`, the Potency entry is “inactive”.

For the compound `CCCCCCCCCCN`, the Potency entry was “inactive”.

For the compound `C[C@H]1C[C@H]2[C@@H]3CCC4=CC(=O)C=C[C@]4(C)[C@@]3(F)[C@@H](O)C[C@]2(C)[C@@]1(O)C(=O)CO`, the Potency entry was “inactive and 793 nM (active)”.

In the case of `CCCCN(CCCC)CCCC`, the Potency result is “inactive”.

Turning to `CCCCCCC(C)O` (stereo not given), the Potency result is “inactive”.

Turning to `O=[Se](O)O`, the activity change, negative = cytotoxicity was -2.48% [at 13.5 µM] (inactive).

In the case of `Cc1ccc(S(=O)(=O)NCl)cc1`, the Potency entry is “inactive”.

Turning to `CC(=O)O[C@]1(C(C)=O)CC[C@H]2[C@@H]3C=C(Cl)C4=CC(=O)CC[C@]4(C)[C@H]3CC[C@@]21C`, the Potency result was “inactive”.

Regarding `CCC(C)C=O` (stereo not given), the Potency result is “inactive”.

Turning to `CC1(C)S[C@@H]2[C@H](NC(=O)[C@H](N)c3ccccc3)C(=O)N2[C@H]1C(=O)O`, the Potency result is “inactive”.

Regarding `CC(C)[N+](C)(CCOC(=O)C1c2ccccc2Oc2ccccc21)C(C)C`, the Potency entry is “inactive”.

On to `CC(C)(C)NC(=O)[C@H]1CC[C@H]2[C@@H]3CC[C@H]4NC(=O)C=C[C@]4(C)[C@H]3CC[C@]12C`, for which the Potency entry is “inactive”.

On to `Cn1c(=O)c2[nH]cnc2n(C)c1=O`, for which the Potency result was “inactive”.

Turning to `CCCCC/C=C\C/C=C\CCCCCCCC(=O)O`, the Potency entry is “inactive”.

`CCCc1c(OCCCCc2nn[nH]n2)ccc(C(C)=O)c1O`: the Potency entry was “inactive”.

With `CC(=O)c1ccc(O)cc1`, the Potency entry was “inactive”.

For the compound `NC(=O)c1ccccc1O`, the Potency result was “inactive”.

Take `CC(C)CC(C)CC(O)CC(C)C` (stereo not given): the Potency result was “inactive”.

`C[C@]12CCC(=O)C=C1CC[C@@H]1[C@@H]2C(=O)C[C@@]2(C)[C@H]1CC[C@]2(O)C(=O)CO`: the Potency is 408 nM (active) and inactive.

For `CC(=O)Nc1ccc(C(=O)O)cc1`, the Potency entry is “inactive”.

Consider `Nc1c2c(nc3ccccc13)CCCC2`, for which the Potency result is “inactive”.

Turning to `C[C@H]1C[C@@H]2[C@H]([C@@H](O)C[C@@]3(C)[C@H]2CC[C@]3(O)C(=O)CO)[C@@]2(C)C=CC(=O)C=C12`, the Potency entry is “inactive”.

Take `C=CCNC(N)=S`: the Potency result is “inactive”.

With `CC(=O)Nc1ccc(C(=O)CCl)cc1`, the Potency result is “inactive”.

As for `CCOC(N)=O`, the Potency entry was “inactive”.

`NC(=O)NO`: the Potency result is “inactive”.

On to `O=C(O)CN(CC(=O)O)CC(=O)O`, for which the Potency result was “inactive”.

As for `CN1C(C(=O)Nc2ccccn2)=C(O)c2ccccc2S1(=O)=O`, the Potency entry was “inactive”.

Consider `O=CCCCC=O`, for which the Potency entry is “inactive”.

Take `COCCc1ccc(OCC(O)CNC(C)C)cc1` (stereo not given): the Potency result was “inactive”.

Turning to `CCN(CC)CCOC(=O)c1ccc(N)cc1`, the Potency result was “inactive”.

Turning to `CC(C)Cc1ccc(C(C)C(=O)O)cc1` (stereo not given), the Potency entry is “inactive”.

For the compound `O=c1c(-c2ccc(O)cc2)coc2cc(O)cc(O)c12`, the Potency result was “inactive”.

`CCc1ccc(CCOc2ccc(CC3SC(=O)NC3=O)cc2)nc1` (stereo not given): the Potency entry was “inactive”.

Turning to `Cc1nnc(NS(=O)(=O)c2ccc(N)cc2)s1`, the Potency result is “inactive”.

Another experiment in a line: p53 small molecule agonists, cell-based qHTS assay with rat liver microsomes: qHTS cell viability counter screen (AID 1963580). As to conditions: p53RE-bla HCT-116 + rat microsomes, ATP viability, 16 h; series mostly up to 66 µM. The method, boiled down:
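In HCT-116 cells carrying a p53 response element-bla reporter, compounds were metabolically activated in situ by rat liver microsomes with NADPH over 16 h. Cell ATP content then served as the cytotoxicity measure.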
Regarding `CC(=O)O[C@]1(C(C)=O)CC[C@H]2[C@@H]3C[C@H](C)C4=CC(=O)CC[C@]4(C)[C@H]3CC[C@@]21C`, the Potency entry was “inactive”.

Turning to `COC(=O)c1ccc(O)cc1`, the Potency result is “inactive”.

`CC(=O)CC(C)(C)O`: the Potency entry is “inactive”.

`O=c1[nH]cc(F)c(=O)[nH]1`: the Potency was 47.5 µM (active) and inactive.

Regarding `COc1ccc(Cl)cc1C(=O)NCCc1ccc(S(=O)(=O)NC(=O)NC2CCCCC2)cc1`, the Potency entry was “inactive”.

Regarding `CC(=O)OC/C=C(C)/C=C/C=C(C)/C=C/C1=C(C)CCCC1(C)C`, the Potency result is “inactive”.

On to `CCCCCCCCCCN`, for which the Potency result is “inactive”.

Regarding `C[C@H]1C[C@H]2[C@@H]3CCC4=CC(=O)C=C[C@]4(C)[C@@]3(F)[C@@H](O)C[C@]2(C)[C@@]1(O)C(=O)CO`, the Potency entry was “inactive”.

For `CCCCN(CCCC)CCCC`, the Potency entry is “inactive”.

Take `CCCCCCC(C)O` (stereo not given): the Potency entry was “inactive”.

On to `O=[Se](O)O`, for which the Potency entry was “inactive”.

As for `Cc1ccc(S(=O)(=O)NCl)cc1`, the Potency result was “inactive”.

Consider `CC(=O)O[C@]1(C(C)=O)CC[C@H]2[C@@H]3C=C(Cl)C4=CC(=O)CC[C@]4(C)[C@H]3CC[C@@]21C`, for which the Potency entry was “inactive”.

In the case of `CCC(C)C=O` (stereo not given), the Potency result was “inactive”.

Consider `CC1(C)S[C@@H]2[C@H](NC(=O)[C@H](N)c3ccccc3)C(=O)N2[C@H]1C(=O)O`, for which the Potency entry was “inactive”.

For `CC(C)[N+](C)(CCOC(=O)C1c2ccccc2Oc2ccccc21)C(C)C`, the Potency entry is “inactive”.

On to `CC(C)(C)NC(=O)[C@H]1CC[C@H]2[C@@H]3CC[C@H]4NC(=O)C=C[C@]4(C)[C@H]3CC[C@]12C`, for which the Potency result is “inactive”.

For `Cn1c(=O)c2[nH]cnc2n(C)c1=O`, the Potency entry is “inactive”.

For `CCCCC/C=C\C/C=C\CCCCCCCC(=O)O`, the Potency result is “inactive”.

In the case of `CCCc1c(OCCCCc2nn[nH]n2)ccc(C(C)=O)c1O`, the Potency entry was “inactive”.

For `CC(=O)c1ccc(O)cc1`, the Potency entry is “inactive”.

On to `NC(=O)c1ccccc1O`, for which the Potency entry is “inactive”.

Regarding `CC(C)CC(C)CC(O)CC(C)C` (stereo not given), the Potency result was “inactive”.

Regarding `C[C@]12CCC(=O)C=C1CC[C@@H]1[C@@H]2C(=O)C[C@@]2(C)[C@H]1CC[C@]2(O)C(=O)CO`, the Potency entry is “inactive”.

For `CC(=O)Nc1ccc(C(=O)O)cc1`, the Potency result is “inactive”.

Turning to `Nc1c2c(nc3ccccc13)CCCC2`, the Potency entry was “inactive”.

With `C[C@H]1C[C@@H]2[C@H]([C@@H](O)C[C@@]3(C)[C@H]2CC[C@]3(O)C(=O)CO)[C@@]2(C)C=CC(=O)C=C12`, the Potency result was “inactive”.

For the compound `C=CCNC(N)=S`, the Potency entry is “inactive”.

`CC(=O)Nc1ccc(C(=O)CCl)cc1`: the Potency entry is “inactive”.

As to `CCOC(N)=O`, the Potency result is “inactive”.

Consider `NC(=O)NO`, for which the Potency entry is “inactive”.

As for `O=C(O)CN(CC(=O)O)CC(=O)O`, the Potency entry was “inactive”.

On to `CN1C(C(=O)Nc2ccccn2)=C(O)c2ccccc2S1(=O)=O`, for which the Potency entry is “inactive”.

On to `O=CCCCC=O`, for which the Potency entry was “inactive”.

For the compound `COCCc1ccc(OCC(O)CNC(C)C)cc1` (stereo not given), the Potency result was “inactive”.

In the case of `CCN(CC)CCOC(=O)c1ccc(N)cc1`, the Potency result is “inactive”.

Take `CC(C)Cc1ccc(C(C)C(=O)O)cc1` (stereo not given): the Potency result is “inactive”.

For `O=c1c(-c2ccc(O)cc2)coc2cc(O)cc(O)c12`, the Potency is 16 µM (active).

With `CCc1ccc(CCOc2ccc(CC3SC(=O)NC3=O)cc2)nc1` (stereo not given), the Potency result is “inactive”.

Turning to `Cc1nnc(NS(=O)(=O)c2ccc(N)cc2)s1`, the Potency entry was “inactive”.
